Experimental findings from PubChem BioAssay (EPA / NIEHS) are described below.

Records with an inconclusive call do not appear. The source made the active and inactive calls. The calls were made as follows: active = hit-call score of the fitted dose curve at least 0.9, where 1 is the maximum; inconclusive = response in the unintended direction; inactive = score below 0.9.

Test [1] in a line: Tanguay_ZF_120hpf_JAW_legacy: (Legacy) Oregon State University Tanguay Lab 120 Hour Post-fertilization zebrafish Assay for Jaw Malformation (AID 2283638).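 As to AC50: active means more embryos with jaw malformation than DMSO controls.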 The method, boiled down:
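Static waterborne exposure of dechorionated wild-type (Tropical 5D) zebrafish from 6 to 120 hpf at 28C, 0.64% DMSO vehicle; 5uM trimethyltin chloride served as positive control. Jaw morphology recorded as binary at 120 hpf.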

Test [2] in a line: Tanguay_ZF_120hpf_OTIC_legacy: (Legacy) Oregon State University Tanguay Lab 120 Hour Post-fertilization zebrafish Assay for Otic Vesicle Malformation (AID 2283639). The method, boiled down: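 Otic vesicle malformation is read as a yes/no morphology call at 120 hpf. Exposure is static at 28C with 0.64% (vol/vol) DMSO; embryos that die are excluded from non-mortality endpoints.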

Test [3] in a line: Tanguay_ZF_120hpf_PE_legacy: (Legacy) Oregon State University Tanguay Lab 120 Hour Post-fertilization zebrafish Assay for Pericardial Edema (AID 2283640).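 As to AC50: potency for increased incidence of pericardial edema versus DMSO baseline.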 The method, boiled down: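 Read-out is the presence or absence of pericardial edema at 120 hpf under brightfield, with gain of signal fitted against DMSO controls. Larvae (5D wild-type) were statically exposed at 28C with 0.64% final DMSO.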

A short description of test [4]: Tanguay_ZF_120hpf_BRAI_legacy: (Legacy) Oregon State University Tanguay Lab 120 Hour Post-fertilization zebrafish Assay for Brain Malformation (AID 2283641). The method, boiled down: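 Brain malformation in Tropical 5D zebrafish was recorded as a binary endpoint after static compound exposure from early development to 120 hpf at 28C. Activity was analysed against DMSO as negative control.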

Test [5] is described as follows: Tanguay_ZF_120hpf_SOMI_legacy: (Legacy) Oregon State University Tanguay Lab 120 Hour Post-fertilization zebrafish Assay for Somite Malformation (AID 2283647). The method, boiled down: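 5D WT zebrafish; chorion removed 4 hpf; 1 embryo/well from 6 hpf; static exposure to 120 hpf, 28C, 0.64% DMSO final. Endpoint: somite malformation, binary, brightfield. Mortality excluded.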

A short description of test [6]: Tanguay_ZF_120hpf_PFIN_legacy: (Legacy) Oregon State University Tanguay Lab 120 Hour Post-fertilization zebrafish Assay for Pectoral Fin Malformation (AID 2283648).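 Also: each larva judged yes or no for fin defect by brightfield with dead larvae skipped.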 The method, boiled down: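 5D WT zebrafish; pronase dechorionation 4 hpf; 1 embryo/well at 6 hpf; static exposure to 120 hpf, 28C, sealed, foil-covered; final DMSO 0.64% v/v; 5 uM trimethyltin chloride positive control; fin defect scored yes/no.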

The nature of test [7]: Tanguay_ZF_120hpf_CFIN_legacy: (Legacy) Oregon State University Tanguay Lab 120 Hour Post-fertilization zebrafish Assay for Caudal Fin Malformation (AID 2283649). The method, boiled down: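 Embryos were collected from Tropical 5D wild-type adults and dechorionated at 4 hpf. At 6 hpf each was exposed, one per well, at 0.64% DMSO and 28C. At 120 hpf fin morphology was scored; dead embryos were excluded.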

Test [8] in a line: Tanguay_ZF_120hpf_PIG_legacy: (Legacy) Oregon State University Tanguay Lab 120 Hour Post-fertilization zebrafish Assay for Pigmentation Malformation (AID 2283650). The method, boiled down: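 Pronase dechorionation at 4 hpf; embryos plated at 6 hpf, one per well; static exposure, sealed and foil-covered, 28C, to 120 hpf; pigmentation read by brightfield, binary; DMSO 0.64% baseline, 5uM trimethyltin chloride positive control.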

The nature of test [9]: Tanguay_ZF_120hpf_SWIM_legacy: (Legacy) Oregon State University Tanguay Lab 120 Hour Post-fertilization zebrafish Assay for Swim Bladder Malformation (AID 2283654).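 Also: swim bladder malformation in each larva scored yes or no under brightfield.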 The method, boiled down: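 Embryos lacking chorions were exposed individually and statically to test chemical from 6 to 120 hpf at 28C, with 0.64% DMSO as vehicle. At 120 hpf, swim bladder malformation was recorded as present or absent by brightfield microscopy.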

A short description of test [10]: Tanguay_ZF_120hpf_NC_legacy: (Legacy) Oregon State University Tanguay Lab 120 Hour Post-fertilization zebrafish Assay for Notochord and Tail Malformation (AID 2283656). The method, boiled down:
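Dechorionated 5D zebrafish, 1/well from 6 hpf; static exposure to 120 hpf, 28C, sealed, dark; final DMSO 0.64% v/v. NC scored binary (present/absent); dead embryos not scored. Fit vs DMSO baseline, gain direction.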

A short description of test [11]: Tanguay_ZF_120hpf_TR_legacy: (Legacy) Oregon State University Tanguay Lab 120 Hour Post-fertilization zebrafish Assay for Touch Response (AID 2283667). The method, boiled down: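 5D WT embryos; static exposure to 120 hpf, 28C, sealed/dark; DMSO 0.64% v/v final. TR scored present/absent; dead embryos excluded. Pos ctrl 5uM trimethyltin chloride.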
Test [12] can be described thus: Tanguay_ZF_120hpf_CIRC_legacy: (Legacy) Oregon State University Tanguay Lab 120 Hour Post-fertilization zebrafish Assay for Circulatory Malformation (AID 2283651). The method, boiled down: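 Using wild-type Tropical 5D zebrafish, we exposed dechorionated embryos from 6 to 120 hpf in embryo medium with 0.64% DMSO. Circulatory defects were scored as present or absent; 5uM trimethyltin chloride served as positive control.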

A short description of test [13]: Tanguay_ZF_120hpf_TRUN_legacy: (Legacy) Oregon State University Tanguay Lab 120 Hour Post-fertilization zebrafish Assay for Truncated Body (AID 2283655). The method, boiled down:
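5D wild-type larvae; pronase dechorionation; static exposure 6→120 hpf, 28C; DMSO 0.64% final; 5uM trimethyltin chloride positive control. Readout: presence/absence of truncated body, analyzed relative to DMSO.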

Test [14] deals with Thyroperoxidase (TPO), gene 54314. The test can be described thus: CCTE_Simmons_AUR_rTPO: CCTE's Amplex UltraRed Assay for Thyroperoxidase (TPO) Inhibition, Simmons Lab (AID 2283662).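 Also: potency for loss of signal meaning inhibition of peroxidase activity.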 The method, boiled down: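 Endpoint is decreased Amplex UltraRed fluorescence after a 30-min, 37C reaction of rat thyroid microsomes with 300 uM H2O2. Eight test concentrations (5 nM–87.5 uM final) in 0.5% DMSO, three biological replicates each.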

Test [15] can be described thus: CCTE_Simmons_CellTiterGLO_HEK293T: Viability Assessment in CCTE's Assays for Thyroperoxidase (TPO) Inhibition, Simmons Lab (AID 2283665).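 Also: cells exposed to compound for 24 h before readout; actives reduce ATP signal below DMSO vehicle meaning cytotoxicity.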 The method, boiled down:
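Cytotoxicity counter-screen: human HEK293T cells in low-serum (1% FBS) medium receive test chemical, 5 nM to 87.5 uM final, for 24 h; ATP is quantified by luciferase luminescence.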
Background: Cellular ATP, detected with luciferase, serves as a proxy for viable cell number.

Take `O=C(O)Cn1c(=O)n(Cc2ccc(Br)cc2F)c(=O)c2ccc(Cl)cc21`: the outcome in test [1], in [2], in [3], in test [4], in [5] and in test [6] was inactive. Besides, the call in test [7], in test [8], in test [9], in test [10] and in test [11] was inactive.
Take `CC(C)(O)c1ccc(CNC(=O)c2cccnc2Oc2ccc3nonc3c2)cc1`: the molecule was called inactive in test [1], in test [2], in test [3], in test [4], in test [5] and in test [6]. The result in [7], in [12], in test [9] and in test [13] was inactive.
Usually AC50 stands for the concentration giving half of the maximal activity seen. Turning to `O=C(Nc1ccc(Cl)cc1)Nc1ccc(Cl)c(Cl)c1`, the call in test [1], in test [2], in test [3], in test [4], in [5] and in test [6] was inactive. Further, the molecule was called inactive in [7], in [8], in [9], in test [13], in test [10] and in [11]. The concentration at half-maximal activity (AC50) was 18.9 µM (active) in test [14] and 1.73 µM (active) in test [15].
Take `c1ccc2ccccc2c1`: the molecule was classed as inactive in test [1], in test [2], in test [3], in test [4], in test [5] and in [6]. Also, the molecule was called inactive in [7], in [8], in [9], in test [10] and in test [11].
`CC[C@@H]1C[C@H](N(Cc2cc(C(F)(F)F)cc(C(F)(F)F)c2)C(C)=O)c2cc(C(F)(F)F)ccc2N1C(=O)OC(C)C`: the result in test [1], in test [2], in test [3], in test [4], in [5] and in test [6] was inactive. In addition, the molecule was called inactive in test [7], in [12] and in test [9].
For `Clc1ccccc1C(c1ccccc1)(c1ccccc1)n1ccnc1`, the AC50 in test [1] was 1.2 µM (active); in test [3], 24.8 µM (active); in test [4], 87.3 µM (active); in test [5], 61.3 µM (active); in test [11] it was 25 µM (active). The molecule was classed as inactive in [2], in test [6], in test [7], in [12], in [9] and in [10].
Take `COCC(C)OCC(C)OCC(C)O` (stereo not given): the call in test [1], in [2], in [3], in test [4], in [5] and in test [6] was inactive. The molecule was called inactive in test [7], in test [12], in [9], in [13], in test [10] and in [11].
As to `CC1(C)NC(=O)N(c2ccc([N+](=O)[O-])c(C(F)(F)F)c2)C1=O`, the outcome in test [1], in [2], in test [3], in [4], in test [5] and in test [6] was inactive. Further, the molecule was classed as inactive in [7], in test [12], in test [9] and in [10].
On to `CCCCCCCCOC(=O)c1cc(O)c(O)c(O)c1`, for which the outcome in test [1], in [2], in [3], in test [4], in test [5] and in [6] was inactive. The molecule was called inactive in test [7], in [9], in [10] and in test [11]. For the same molecule, the values for the AC50 in test [14] and in test [15] were 0.921 µM (active) and 7.69 µM (active), respectively.
